PubChem BioAssay (NCATS)
Results filed as inconclusive are left out. Calls of active or inactive are those of the source. Unless noted, calls follow the shape of the dose curve; as a rule, active = well fitted curve in either direction with a large enough effect (not every such curve was filed as active); inconclusive = small, poorly fitted or top-dose-only effect, or another doubt; inactive = flat fitted curve, though single readings scatter.

Tests used:
[1] = AP1 Signaling Pathway (AID 357); details: ME-180 AP-1-bla reporter, EGF-induced, beta-lactamase ratio, 5 h; at 17.2 µM (top of the series) unless noted;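 also: ME-180 reporter cells stimulated with EGF at its EC50 level; % is scaled to controls: 0 for no effect and ±100 for the full control effect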
Procedure, shortened: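 Modulation of EGF-driven AP-1 transcription was assessed with a beta-lactamase reporter in ME-180 cells. Compound and EC50 EGF were co-incubated 5 hours at 37 °C before 2.5-hour CCF4 loading at room temperature and dual-emission reading.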

[2] = Stat Signaling Pathway (AID 446); details: ME-180 (cervical carcinoma) SIE beta-lactamase reporter, IL-6 stimulated, 5 h; at 17.2 µM (top of the series) unless noted;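 also: ME-180 cervical cancer cells given 40 pM IL-6 alongside compound; SIE-controlled beta-lactamase reporter measured as 460/530 nm FRET emission ratio; % is scaled to controls: 0 for no effect and ±100 for the full control effect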
Procedure, shortened: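 FRET read-out (405 nm excitation, 460/530 nm emission) of a beta-lactamase reporter under a STAT-inducible element in ME-180 cervical carcinoma cells. Cells with compound receive 40 pM IL-6 for 5 h. Values are normalised to AC90 stimulation and AC90 JAK-inhibitor controls.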

[3] = molecular target: Glucocorticoid receptor (Homo sapiens) (UniProt P04150); test: GR-GFP Redistribution (AID 450;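 active = compounds whose dose series gives a full or clear partial fitted curve of increased nuclear translocation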; also: potency is read from the fitted curve at half-maximal effect)
Sequence of Glucocorticoid receptor (Homo sapiens) (P04150 whole entry, looked up, the tested form may be a part): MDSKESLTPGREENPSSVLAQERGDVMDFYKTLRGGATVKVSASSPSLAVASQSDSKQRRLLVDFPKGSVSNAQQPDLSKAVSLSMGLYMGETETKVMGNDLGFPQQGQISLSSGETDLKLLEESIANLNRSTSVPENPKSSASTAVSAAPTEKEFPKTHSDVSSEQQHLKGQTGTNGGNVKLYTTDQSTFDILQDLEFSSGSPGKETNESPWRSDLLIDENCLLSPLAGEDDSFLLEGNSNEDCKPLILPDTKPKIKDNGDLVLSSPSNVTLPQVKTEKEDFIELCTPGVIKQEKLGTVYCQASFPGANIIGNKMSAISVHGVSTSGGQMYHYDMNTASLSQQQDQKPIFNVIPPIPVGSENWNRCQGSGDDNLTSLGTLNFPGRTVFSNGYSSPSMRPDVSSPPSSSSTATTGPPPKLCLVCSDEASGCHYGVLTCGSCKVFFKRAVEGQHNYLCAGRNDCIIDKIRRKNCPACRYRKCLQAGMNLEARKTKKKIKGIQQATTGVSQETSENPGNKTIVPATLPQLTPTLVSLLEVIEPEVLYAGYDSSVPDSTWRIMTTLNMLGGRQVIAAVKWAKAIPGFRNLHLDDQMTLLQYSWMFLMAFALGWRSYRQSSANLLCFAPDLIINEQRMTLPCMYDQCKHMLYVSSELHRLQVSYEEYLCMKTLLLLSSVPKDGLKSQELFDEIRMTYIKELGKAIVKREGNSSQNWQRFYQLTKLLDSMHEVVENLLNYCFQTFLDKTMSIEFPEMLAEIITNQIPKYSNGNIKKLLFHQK

[4] = molecular target: Glucocorticoid receptor (Homo sapiens) (UniProt P04150); test: GR-EFC Redistribution (AID 451; calls by dose curve; also: potency is read from the fitted curve at half-maximal effect); details: CHO-K1 GR-EFC translocation, beta-gal luminescence, 2 h
Procedure, shortened: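 CHO-K1 cells stably expressing nuclear-localized β-gal enzyme acceptor and GR fused C-terminally to the enzyme donor fragment; ligand-driven nuclear translocation restores β-gal by complementation. Compounds titrated up to 46 uM final, 2 h at 37 °C; luminescence read.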

[5] = molecular target: Mitogen-activated protein kinase 10 (Mus musculus) (UniProt Q61831); test: JNK3 AlphaScreen Assay (AID 530);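 also: kinase came from lysate of stimulated human HepG2 cells; signal reports phosphorylation of biotinylated GST-cJun 1-79 at Ser73 with 10 µM ATP; % is scaled to controls: 0 for no effect and ±100 for the full control effect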
Procedure, shortened: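 Biotinylated GST-cJun(1-79) served as substrate for JNK3 in HepG2 lysates stimulated with IL-1beta and TNF-alpha. ATP was 10 uM final, pH 7.6. Ser73 phosphorylation was quantified by AlphaScreen (680 nm excitation).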

[6] = molecular target: 3',5'-cyclic-AMP phosphodiesterase 4B (Homo sapiens) (UniProt Q07343); test: qHTS Assay for Inhibitors of PDE-IV (AID 607; active = well fitted activation curve with a large enough effect in the main read-out, with a control signal flat, not every such curve was filed as active; also: % of control where 0% means no effect)
Sequence of 3',5'-cyclic-AMP phosphodiesterase 4B (Homo sapiens) (Q07343 whole entry, looked up): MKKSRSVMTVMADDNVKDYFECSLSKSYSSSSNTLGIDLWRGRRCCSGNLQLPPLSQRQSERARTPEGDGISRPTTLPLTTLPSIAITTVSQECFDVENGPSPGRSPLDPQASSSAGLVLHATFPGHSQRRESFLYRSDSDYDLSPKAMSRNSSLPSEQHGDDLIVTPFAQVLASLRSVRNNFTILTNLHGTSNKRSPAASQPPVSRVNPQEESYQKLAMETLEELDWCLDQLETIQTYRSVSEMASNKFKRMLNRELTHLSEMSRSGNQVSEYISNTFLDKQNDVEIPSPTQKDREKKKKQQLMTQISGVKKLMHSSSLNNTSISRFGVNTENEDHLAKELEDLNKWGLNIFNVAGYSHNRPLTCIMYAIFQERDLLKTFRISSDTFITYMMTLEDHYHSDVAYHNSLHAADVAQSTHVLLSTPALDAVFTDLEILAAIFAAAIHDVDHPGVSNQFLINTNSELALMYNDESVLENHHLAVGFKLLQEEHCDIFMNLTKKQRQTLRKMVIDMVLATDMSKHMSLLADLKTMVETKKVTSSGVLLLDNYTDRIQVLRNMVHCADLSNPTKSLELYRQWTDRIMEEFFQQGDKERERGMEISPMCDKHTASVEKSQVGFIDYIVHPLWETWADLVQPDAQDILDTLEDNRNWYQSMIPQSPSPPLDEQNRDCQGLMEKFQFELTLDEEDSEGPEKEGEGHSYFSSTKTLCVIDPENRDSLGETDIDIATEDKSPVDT
Procedure, shortened: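 Cell-based read-out of cAMP via a modified cyclic nucleotide-gated channel and membrane potential dye (535/590 nm) in HEK293 cells expressing PDE4 endogenously. Compounds tested up to 22.9 uM final; 100 uM RO 20-1724 reference.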

[7] = molecular target: Guanine nucleotide-binding protein G(i) subunit alpha-1 (Homo sapiens) (UniProt P63096); test: qHTS Assay for Inhibitors of RGS12 GoLoco Motif Activity (Green Fluorophore) (AID 879; active = well fitted curve in the direction sought with a large enough effect; an effect the other way counts as inactive or inconclusive;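 also: 0% = labeled peptide with Gαi1 and full inhibition = labeled peptide alone without protein; negative values mean loss of peptide binding seen as reduced polarization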)
Sequence of Guanine nucleotide-binding protein G(i) subunit alpha-1 (Homo sapiens) (P63096 whole entry, looked up): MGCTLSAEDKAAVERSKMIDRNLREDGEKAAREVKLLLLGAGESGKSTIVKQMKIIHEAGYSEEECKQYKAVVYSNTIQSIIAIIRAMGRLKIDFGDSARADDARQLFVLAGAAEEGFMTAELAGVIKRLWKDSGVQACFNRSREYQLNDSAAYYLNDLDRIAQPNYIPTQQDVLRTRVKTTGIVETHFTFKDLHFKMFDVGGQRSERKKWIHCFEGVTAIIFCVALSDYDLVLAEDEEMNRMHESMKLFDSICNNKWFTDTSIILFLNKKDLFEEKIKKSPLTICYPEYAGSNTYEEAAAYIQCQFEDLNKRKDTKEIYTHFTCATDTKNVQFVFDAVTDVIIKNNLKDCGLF
Procedure, shortened: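 A drop in FITC polarization marked displacement of the FITC-tagged RGS12 GoLoco peptide (10 nM) from Gαi1 (50 nM). Compounds were incubated 10 min at room temperature in Tris pH 7.5 buffer containing 150 mM NaCl, 0.1 mM GDP and 0.05% NP40; unlabeled peptide titration served as control.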

[8] = qHTS Assay for Identification of Small Molecule Antagonists for NFkB Signaling Pathway (AID 895; active = well fitted inhibition curve with a large enough effect in the signal ratio, with a control signal flat, not every such curve was filed as active; the % refers to the signal ratio; also: % is scaled to controls: 0 for no effect and ±100 for the full control effect)
Procedure, shortened: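 NFkB-bla ME-180 cervical carcinoma cells with beta-lactamase reporter under NFkB response element; compounds added, then TNF alpha at 10 pM final (EC50), 5 h at 37 C. LiveBLAzer substrate 2 h, room temperature; emission 460/530 nm at 405 nm excitation.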

[9] = qHTS Assay for Identification of Small Molecule Agonists for Thrombopoietin (TPO) Signaling Pathway (AID 917; active = well fitted curve in the direction sought with a large enough effect; an effect the other way counts as inactive or inconclusive; also: % is scaled to controls: 0 for no effect and ±100 for the full control effect)
Procedure, shortened: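 Stimulation at the TPO EC50 (26 pM final) was used to detect activators. Ba/F3 mouse cells bearing human TPO receptor and a luciferase reporter under the Glycoprotein IIb promoter were exposed to compounds for 24 hrs at 37 C.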

[10] = molecular target: Pyruvate kinase (Leishmania mexicana) (UniProt Q27686); test: qHTS Validation Assay for Inhibitors of Leishmania Mexicana Pyruvate Kinase (AID 945; active = well fitted curve in the direction sought with a large enough effect; an effect the other way counts as inactive or inconclusive;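 also: 0% = DMSO only neutral control wells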)
Sequence of Pyruvate kinase (Leishmania mexicana) (Q27686 2-499 E452W): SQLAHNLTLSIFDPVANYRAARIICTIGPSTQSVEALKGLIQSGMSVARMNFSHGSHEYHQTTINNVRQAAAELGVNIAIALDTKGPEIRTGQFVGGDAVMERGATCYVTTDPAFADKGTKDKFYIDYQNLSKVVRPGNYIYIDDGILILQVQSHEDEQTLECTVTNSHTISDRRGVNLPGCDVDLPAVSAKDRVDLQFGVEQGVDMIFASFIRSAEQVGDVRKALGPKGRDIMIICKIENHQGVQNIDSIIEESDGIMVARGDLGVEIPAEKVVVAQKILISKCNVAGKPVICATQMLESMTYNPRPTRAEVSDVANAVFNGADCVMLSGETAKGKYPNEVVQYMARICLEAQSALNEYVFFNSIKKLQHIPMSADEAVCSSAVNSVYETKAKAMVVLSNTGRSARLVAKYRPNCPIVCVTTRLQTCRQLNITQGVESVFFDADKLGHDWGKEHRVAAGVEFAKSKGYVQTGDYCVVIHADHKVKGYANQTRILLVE
Procedure, shortened: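 Luminescent ATP detection (PKLight) after a 1 h room-temperature reaction of 0.2 nM LmPYK E451W mutant with 0.5 mM PEP and 0.1 mM ADP at pH 7.2. Activity is normalized to DMSO-only control wells.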

[11] = molecular target: Pyruvate kinase PKM (Homo sapiens) (UniProt P14618); test: qHTS Assay for Activators of Human Muscle Pyruvate Kinase (AID 954; active = well fitted curve in the direction sought with a large enough effect, not every such curve was filed as active;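 also: 0% = uninhibited enzyme and -100% = no enzyme or full thiadiazolimine inhibition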)
Sequence of Pyruvate kinase PKM (Homo sapiens) (P14618 whole entry, looked up): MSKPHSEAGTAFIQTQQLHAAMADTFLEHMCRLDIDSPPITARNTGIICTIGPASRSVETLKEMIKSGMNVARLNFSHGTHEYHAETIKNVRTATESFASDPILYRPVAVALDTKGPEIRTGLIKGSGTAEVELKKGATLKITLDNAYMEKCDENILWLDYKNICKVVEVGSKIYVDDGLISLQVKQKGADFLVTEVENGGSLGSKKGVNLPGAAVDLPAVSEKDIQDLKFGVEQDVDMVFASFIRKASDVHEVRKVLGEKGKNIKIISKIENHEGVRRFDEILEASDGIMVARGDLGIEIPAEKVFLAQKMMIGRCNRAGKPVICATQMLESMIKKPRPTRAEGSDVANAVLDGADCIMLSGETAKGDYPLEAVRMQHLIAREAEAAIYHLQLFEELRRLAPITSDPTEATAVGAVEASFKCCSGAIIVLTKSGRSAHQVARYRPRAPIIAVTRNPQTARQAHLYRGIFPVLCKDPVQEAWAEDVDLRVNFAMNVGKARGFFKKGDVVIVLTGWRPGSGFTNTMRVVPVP
Procedure, shortened: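 ATP production by PKM2 detected via luciferase luminescence after 1 h room-temperature reaction (0.1 nM enzyme, PEP at Km 0.5 mM, ADP 0.1 mM, pH 7.2 imidazole buffer). Inhibition scaled to no-enzyme control; activation referenced to 0.3 nM enzyme wells.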

[12] = molecular target: Alpha-galactosidase A (Homo sapiens) (UniProt P06280); test: Counterscreen for Glucocerebrosidase Inhibitors: qHTS Assay for Human alpha-Galactosidase at pH 4.5 (AID 992; active = well fitted curve in the direction sought with a large enough effect; an effect the other way counts as inactive or inconclusive; also: 0% is about no effect)
Sequence of Alpha-galactosidase A (Homo sapiens) (P06280 whole entry, looked up): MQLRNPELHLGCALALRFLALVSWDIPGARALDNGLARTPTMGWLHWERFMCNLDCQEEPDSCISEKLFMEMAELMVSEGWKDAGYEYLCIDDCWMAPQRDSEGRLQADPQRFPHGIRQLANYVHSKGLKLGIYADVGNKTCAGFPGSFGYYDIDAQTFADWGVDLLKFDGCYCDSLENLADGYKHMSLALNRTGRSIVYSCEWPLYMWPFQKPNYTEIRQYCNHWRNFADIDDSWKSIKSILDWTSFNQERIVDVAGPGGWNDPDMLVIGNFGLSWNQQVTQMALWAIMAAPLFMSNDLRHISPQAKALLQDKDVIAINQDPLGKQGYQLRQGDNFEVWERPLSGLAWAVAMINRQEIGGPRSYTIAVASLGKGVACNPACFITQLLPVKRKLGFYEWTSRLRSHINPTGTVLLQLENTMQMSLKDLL
Procedure, shortened: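 Fluorogenic 1536-well qHTS at pH 4.5 (citrate, Tween-20): 2 nM enzyme, 80 uM 4-MU-alpha-galactoside, 20 min room temperature, NaOH/glycine stop. Titration 0.7 nM to 77 uM, data normalized to no-enzyme and full-activity controls, Hill-fitted AC50.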

[13] = molecular target: alpha-glucosidase (Oryza sativa, rice) (UniProt Q653V4); test: Counterscreen for Glucocerebrosidase Inhibitors: qHTS Assay for Rice alpha-Glucosidase at pH 5.0 (AID 997; active = well fitted curve in the direction sought with a large enough effect; an effect the other way counts as inactive or inconclusive;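 also: 0% = full activity with enzyme and -100% = basal without enzyme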)
Procedure, shortened: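 Endpoint fluorogenic assay at pH 5.0: compounds (0.7 nM to 77 uM) titrated against 4 nM rice enzyme and 400 uM 4-MU-alpha-glucoside for 20 min at room temperature; NaOH/glycine stop, read ex 365/em 440 nm, Hill-fitted AC50.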

Cc1c(O)c(CN2CCCC2)cc2c1oc(=O)c1ccccc12
inactive: activity change, negative = inhibition [1] 4.42% | activity, negative = inhibition [2] -9.48% | Potency [3] > 20.6 µM

CC(=O)O[C@@H]1[C@H]([N+]2(C)CCCCC2)C[C@@H]2[C@@H]3CC[C@@H]4C[C@@H](OC(C)=O)[C@H]([N+]5(C)CCCCC5)C[C@@]4(C)[C@H]3CC[C@]21C
inactive: activity change, negative = inhibition [1] 13.6% [at 38 µM] | activity, negative = inhibition [2] 18.1% [at 38 µM] | Potency [3] > 46 µM | Potency [4] > 46 µM | Potency [5] | Potency [6] | outcome [7] | Potency [8] | Potency [9] | Potency [10] | outcome [11] | outcome [12] | outcome [13]

COc1ccc(N2CCN(C3CC(=O)NC3=O)CC2)cc1 (stereo not drawn)
inactive: activity change, negative = inhibition [1] -0.252% | activity, negative = inhibition [2] 17.5% | Potency [3] > 20.6 µM

CC(C)CNC(=O)c1c(N)n(/N=C/c2ccccn2)c2nc3ccccc3nc12
inactive: activity change, negative = inhibition [1] 14.9% | activity, negative = inhibition [2] 9.58% | Potency [3] > 20.6 µM

CCCCc1cc(=O)oc2c(CN(C)C)c(O)c(Cl)cc12
inactive: activity change, negative = inhibition [1] -6.67% | activity, negative = inhibition [2] 14.1% | Potency [3] > 20.6 µM

Cc1cc(C)n(CC2CC(=O)N(c3ccc(F)c(Cl)c3)C2=O)n1 (stereo not drawn)
inactive: activity change, negative = inhibition [1] -5.28% | activity, negative = inhibition [2] -2.55% | Potency [3] > 20.6 µM
